The values that follow come from a collection of fitness landscapes (doi:10.1126/science.1257360).

Over roughly 140,000 sequences, “enrichment ratio after two sorts for PhoP signalling” has its median near 0; the highest 2% begin near 11. The full list was thinned out, with the highest values kept by preference.

Sequences and labels used below:
B1: PhoQ; a variant is named by its letters at X, in order, P23837 (parent)
chain: MKKLLRLFFPLSLRVRFLLATAAVVLVLSLAYGMVALIGYSVSFDKTTFRLLRGESNLFYTLAKWENNKLHVELPENIDKQSPTMTLIYDENGQLLWAQRDVPWLMKMIQPDWLKSNGFHEIEADVNDTSLLLSGDHSIQQQLQEVREDDDDAEMTHSVAVNVYPATSRMPKLTIVVVDTIPVELKSSYMVWSWFIYVLSANLLLVIPLLWVAAWWSLRPIEALAKEVRELEEHNRELLNPATTRELTSLVRNLNRLLKSERERYDKYRTTLTDLTHSLKTPLXXLQXXLRSLRSEKMSVSDAEPVMLEQISRISQQIGYYLHRASMRGGTLLSRELHPVAPLLDNLTSALNKVYQRKGVNISLDISPEISFVGEQNDFVEVMGNVLDNACKYCLEFVEISARQTDEHLYIVVEDDGPGIPLSKREVIFDRGQRVDTLRPGQGVGLAVAREITEQYEGKIVAGESMLGGARMEVIFGRQHSAPKDE

The variants in this assay derive from B1. As to the kind of experiment: enrichment ratio after two sorts for PhoP signalling (ratio (wild type AVST 3.29)); higher = more functional. To be noted: with PhoP (E. coli).
On to YTYC, for which the enrichment ratio was at most 0.25.
Turning to TEYC, the enrichment ratio was 12.6.
With TESC, the enrichment ratio amounted to 13.3.
In the case of QESC, the enrichment ratio is 5.96.
As for TEEC, the enrichment ratio came to 12.4.
TEHC: the enrichment ratio was found to be 22.1.
For the variant HPEC, the enrichment ratio is at most 0.25.
To YYHC belongs at most 0.25.
Regarding LWEC, the enrichment ratio was at most 0.25.
Take YRVI: the enrichment ratio was at most 0.25.
Take ETQT: the enrichment ratio was at most 0.25.
With GDCV, the enrichment ratio was 1.12.
As to HWFI, the enrichment ratio was at most 0.25.
With VAGY, the enrichment ratio was determined as 1.53.
For the variant NQGE, the enrichment ratio was at most 0.25.
With YYNI, the enrichment ratio was at most 0.25.
With MCMI, the enrichment ratio was 4.33.
For the variant IAKS, the enrichment ratio was at most 0.25.
NMWR: the enrichment ratio was at most 0.25.
Under KAQY stands at most 0.25; under TENK, 5.62.
Under TETC stands 24.3.
On to TEPC, for which the enrichment ratio was at most 0.25.
With PWAR, the enrichment ratio was at most 0.25.
Take SPMI: the enrichment ratio is at most 0.25.
As for STMI, the enrichment ratio stood at 14.9.
Regarding SIGE, the enrichment ratio is 16.9.
Under SIWI stands at most 0.25; under KYGE, at most 0.25.
To LWMI belongs at most 0.25; to QDFA, at most 0.25; to SIMI, 17.4.
Take QEMI: the enrichment ratio stood at 65.2.
As to SRGE, the enrichment ratio is at most 0.25.
Take SWMI: the enrichment ratio is at most 0.25.
To KYMI belongs at most 0.25; to WVYV, at most 0.25.
As to RSYE, the enrichment ratio was at most 0.25.
Consider DIVY, for which the enrichment ratio was at most 0.25.
As to VANA, the enrichment ratio was at most 0.25.
Under RKTG stands at most 0.25; under ECNY, at most 0.25; under LALQ, 1.26.
As to WIVS, the enrichment ratio is at most 0.25.
To TKVS belongs 7.5; to AKVS, 13.5; to AIVS, 12.6.
Under AHVS stands at most 0.25; under AAVS, at most 0.25; under YWKL, at most 0.25.
For HFDQ, the enrichment ratio is at most 0.25.
In the case of TNNV, the enrichment ratio was 13.4.
On to TNMI, for which the enrichment ratio is 11.7.
On to TNWR, for which the enrichment ratio is at most 0.25.
On to MNQV, for which the enrichment ratio is at most 0.25.
Consider MNNV, for which the enrichment ratio was at most 0.25.
As for TNHI, the enrichment ratio is at most 0.25.
On to TNCH, for which the enrichment ratio was at most 0.25.
On to TNVA, for which the enrichment ratio was at most 0.25.
Turning to TNCV, the enrichment ratio was determined as 10.
Turning to TNMH, the enrichment ratio came out at 15.7.
As to TNMG, the enrichment ratio was at most 0.25.
To TNQV belongs 47.4; to TTFC, at most 0.25; to IGNC, at most 0.25.
Take NNDF: the enrichment ratio is at most 0.25.
On to KDQI, for which the enrichment ratio is at most 0.25.
Under WTKG stands at most 0.25; under KNQF, at most 0.25; under FFRV, at most 0.25.
Under IYFT stands at most 0.25; under ECCW, at most 0.25.
Under SVDL stands 1.56.
As for WHFP, the enrichment ratio was at most 0.25.
For TNMV, the enrichment ratio stood at 12.6.
As for TNMS, the enrichment ratio is 4.8.
Consider TNIV, for which the enrichment ratio is at most 0.25.
In the case of KYGA, the enrichment ratio is at most 0.25.
As for SEGA, the enrichment ratio amounted to 12.
On to STMA, for which the enrichment ratio was 4.9.
As for SEMA, the enrichment ratio is 13.6.
In the case of SRGA, the enrichment ratio is at most 0.25.
Consider KYMA, for which the enrichment ratio was at most 0.25.
Regarding ALVP, the enrichment ratio is at most 0.25.
To HAVN belongs at most 0.25.
Regarding FQPY, the enrichment ratio was at most 0.25.
To AEES belongs at most 0.25; to AESR, 3.86.
For the variant AESI, the enrichment ratio amounted to 25.1.
For AECV, the enrichment ratio is 21.4.
As for AEWV, the enrichment ratio is at most 0.25.
As for AECD, the enrichment ratio worked out at 17.
Under AECL stands 20.9.
Under AWCD stands at most 0.25; under QECD, at most 0.25; under AEPL, at most 0.25.
In the case of AESH, the enrichment ratio is 1.31.
Under AEGL stands 1.47; under DTCP, at most 0.25.
Regarding FCNA, the enrichment ratio was at most 0.25.
As for VDPQ, the enrichment ratio is at most 0.25.
Regarding GHKH, the enrichment ratio was at most 0.25.
On to IWMV, for which the enrichment ratio is at most 0.25.
On to MRYG, for which the enrichment ratio was at most 0.25.
To VCGI belongs at most 0.25.
For VANS, the enrichment ratio is at most 0.25.
To KPRL belongs at most 0.25; to AIIF, at most 0.25.
Consider AECK, for which the enrichment ratio was at most 0.25.
Under AECG stands at most 0.25; under AECQ, 30.9.
Under AEIF stands 18.6; under AECA, 42.4.
Regarding ADIF, the enrichment ratio is at most 0.25.
AECP: the enrichment ratio was at most 0.25.
Take AECS: the enrichment ratio turned out to be 39.5.
Regarding AECI, the enrichment ratio is 4.88.
Under RMEF stands at most 0.25; under THRH, at most 0.25.
With LFGG, the enrichment ratio was at most 0.25.
Under SVRY stands at most 0.25.
In the case of VDCR, the enrichment ratio was at most 0.25.
To PYWQ belongs at most 0.25; to SCIE, at most 0.25; to KCCQ, at most 0.25.
For SCIL, the enrichment ratio amounted to 0.31.
To SCCL belongs 18.7; to SCNE, at most 0.25; to SCVL, 1.96.
Under SCCK stands 14.3; under SCKQ, at most 0.25; under SCCI, 9.92.
Turning to SCCE, the enrichment ratio is 13.9.
For SCWM, the enrichment ratio was at most 0.25.
As to SCCQ, the enrichment ratio was 13.2.
Under QNII stands at most 0.25; under YSFC, at most 0.25.
Under QFDM stands at most 0.25.
On to MRHI, for which the enrichment ratio was at most 0.25.
As to SCGG, the enrichment ratio was 11.1.
On to KYGL, for which the enrichment ratio is at most 0.25.
On to KCCG, for which the enrichment ratio was at most 0.25.
With SCGM, the enrichment ratio came to 9.65.
SCGL: the enrichment ratio came to 13.6.
Under SCTM stands 17.9; under SCCG, 14.3.
Regarding SCNL, the enrichment ratio turned out to be 0.751.
Under SCRM stands at most 0.25; under IPCK, at most 0.25.
Under NTGH stands at most 0.25.
In the case of VHAE, the enrichment ratio is at most 0.25.
For the variant RFHG, the enrichment ratio is at most 0.25.
As to GDAF, the enrichment ratio was at most 0.25.
